Hits are enriched below; roughly 6.1% of the tested compounds scored in any of these assays.
TGFb inhibitor: TGF-b pathway inhibition; HepG2 CAGA-GFP TGF-b/SMAD3 reporter, GFP fluorescence, 18 h; TGF-beta stimulated, 500 pg/mL final; Potency, µM (series often up to 46.1 µM), for the others: at the highest dose activity, negative = inhibition, usual class: inhibitors; 410,000 tested, 1.2% active; AID 588855; further: on the % scale 0 is the no-effect control and ±100 the full control effect; nearly all actives have a fitted effect of over 65% in size
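GFP signal (ex488/em500-530) from TGF-beta-stimulated HEPG2 CAGA-GFP cells, 500 pg/mL final, 18 h at 37 degrees C in DMEM plus 1% FBS, normalized to unstimulated and DMSO-stimulated controls.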
RORg inh: blocks mouse ROR gamma transcriptional activity; 310,000 tested, 5.4% active; P51450; Drosophila S2 Gal4-RORgamma UAS-luciferase reporter, 20 h; Potency, µM (doses to about 53.6 µM), inactives show at the highest dose activity change, negative = inhibition, most hits filed as inhibitors; further: on the % scale 0 is the no-effect control and ±100 the full control effect; nearly all actives have a fitted effect of over 60% in size
Target sequence (P51450 whole entry, looked up, the tested form may be a part): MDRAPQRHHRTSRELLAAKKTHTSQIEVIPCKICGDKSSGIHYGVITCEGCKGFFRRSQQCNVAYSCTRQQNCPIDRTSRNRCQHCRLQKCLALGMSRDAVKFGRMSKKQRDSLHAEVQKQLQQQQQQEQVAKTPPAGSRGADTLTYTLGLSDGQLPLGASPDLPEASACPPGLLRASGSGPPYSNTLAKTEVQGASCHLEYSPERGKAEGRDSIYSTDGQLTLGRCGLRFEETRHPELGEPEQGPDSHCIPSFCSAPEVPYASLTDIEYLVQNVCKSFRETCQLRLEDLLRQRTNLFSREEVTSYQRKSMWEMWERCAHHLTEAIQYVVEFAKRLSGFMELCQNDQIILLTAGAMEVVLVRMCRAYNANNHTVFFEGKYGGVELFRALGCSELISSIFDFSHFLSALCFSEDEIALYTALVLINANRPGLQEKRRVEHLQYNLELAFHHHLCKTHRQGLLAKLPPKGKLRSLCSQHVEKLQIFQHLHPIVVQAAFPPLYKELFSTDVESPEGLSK
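Drosophila S2 cells stably expressing Gal4-DBD/mouse RORγ fusion under metallothionein promoter plus UAS-luciferase; compound 1 h, then 700 uM CuSO4 induction for 20 h at ambient temperature; inhibition read as reduced luminescence.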
HepG2 tox: HepG2 cytotoxicity, counter-screen for TGF-b inhibitors. HepG2 CAGA-GFP viability, ATP luminescence, 18 h. Potency, µM (top dose mostly 46.1 µM), for inactives: at the highest dose activity change, negative = cytotoxicity, most hits filed as cytotoxic. 410,000 tested, 0.76% active. AID 588856
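CellTiter-Glo luminescence gave cytotoxicity after 18 hours at 37 degrees C. The cells were HepG2 CAGA-GFP in 1% FBS DMEM, stimulated with 500 pg/mL TGF-beta after compound addition. %Activity was normalised to no-cell wells (complete cell-killing) and DMSO (no toxicity), and curves were fitted and classified.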
ATXN viability: viability counter-screen for ATXN expression inhibitors. 400,000 tested, 0.49% active. Potency, µM (highest dose often 56.7 µM), actives largely listed as cytotoxic. S2 cells (HEK-293 line with an ATXN2-luciferase reporter) viability, CellTiter-Fluor protease fluorescence, 24 h. AID 651635; further: nearly all actives have a fitted effect of over 40% in size
Gal4-VP16 FLuc: Gal4-VP16 reporter inhibition counter-screen; Drosophila S2 Gal4-VP16 UAS-luciferase, luminescence, 20 h; Potency, µM (doses to about 53.6 µM), for inactives: at the highest dose activity, negative = inhibition, hits mostly inhibitors; 310,000 tested, 3.5% active; AID 2546;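 further: Gal4-VP16 expression switched on by copper sulfate through the metallothionein promoter; on the % scale 0 is the no-effect control and ±100 the full control effect; nearly all actives have a fitted effect of over 50% in size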
ATXN2 expr inh: ATXN2 expression inhibition; HEK-293 ATXN2-luciferase reporter, luminescence, 24 h; Potency, µM (highest dose often 57 µM), without a hit: at the highest dose activity change, negative = inhibition, most hits filed as inhibitors; 360,000 tested, 0.72% active; AID 1745845; further: on the % scale 0 is the no-effect control and ±100 the full control effect; nearly all actives have a fitted effect of over 55% in size
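qHTS (up to 57 uM final) was run with 24 h compound exposure of reporter cells at 37 °C. Each well was multiplexed: SteadyGlo luminescence measured ATXN2-luciferase expression after a fluorogenic Gly-Phe-AFC viability readout (25 uM final).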
* marks the source's active call; other numbers are inactive results; ! = not active in a repeat; [ ] = remark or other dose. The call rests on the fitted dose curve; in most records, active means well fitted curve in the direction sought with a large enough effect; inconclusive means small, poorly fitted or top-dose-only effect, or another doubt; inactive means no such curve, though single readings can be large; an effect the other way counts as inactive or inconclusive. Potency means the concentration at half of the fitted maximal effect.

Results for CCNc1c(C(=O)O)ccc2c1C(=O)c1ccccc1C2=O ?
TGFb inhibitor: -9.7%; RORg inh: inconclusive; HepG2 tox: -8.5%; ATXN viability: inactive; Gal4-VP16 FLuc: 12.6µM*; ATXN2 expr inh: -22.8%

What do the screens show for `O=c1c2cc(N3CCOCC3)ccc2[nH]c(=S)n1CCCN1CCCC1`?
TGFb inhibitor: -16.9%; RORg inh: 5.5%; HepG2 tox: 1.3%; ATXN viability: inactive; Gal4-VP16 FLuc: -2.8%; ATXN2 expr inh: -9.5%

How did Cc1cn2c(=O)cc(COc3ccccc3NC(=O)c3ccccc3C)nc2s1 do in these assays?
TGFb inhibitor: -11.8%; HepG2 tox: 0.1%; ATXN viability: inactive; ATXN2 expr inh: 10.9%

How did Cc1ccc(-n2[nH]c(C)c(C=Nc3ccc(Br)cn3)c2=O)cc1 do in these assays?
TGFb inhibitor: 0.8%; RORg inh: -4.8%; HepG2 tox: -20.6%; ATXN viability: inactive; Gal4-VP16 FLuc: -2.0%

How did COc1cccc([C@@H]2Oc3ccc(OC)cc3/C(=N/OC[C@@H](C)[C@H](OCc3ccccc3)C(C)C)[C@@H]2O)c1 do in these assays?
RORg inh: 23.1%[10 µM]; Gal4-VP16 FLuc: -1.5%[10 µM]

How did COCCSc1nc2c([nH]c3ccccc32)c(=O)n1-c1ccc(OC)c(OC)c1 do in these assays?
TGFb inhibitor: -0.9%; HepG2 tox: -38.6%; ATXN viability: inactive; ATXN2 expr inh: 0.0%

Results for CCC1(C2CCN(C(=O)c3cc4ccccc4o3)CC2)NC(=O)N(CCc2scnc2C)C1=O (configuration not stated) ?
ATXN viability: inactive

What do the screens show for `Fc1cccc(Cn2cc(C(=S)N3CCCCC3)c3ccccc32)c1`?
TGFb inhibitor: -5.9%; RORg inh: 7.08µM*; HepG2 tox: -35.4%; ATXN viability: inactive; Gal4-VP16 FLuc: 7.94µM*; ATXN2 expr inh: -11.5%

How did Cc1cc2ncc(-c3ncc(C(F)(F)F)cc3Cl)cn2n1 do in these assays?
TGFb inhibitor: 24.8%; RORg inh: 7.94µM*; HepG2 tox: -39.5%; ATXN viability: inactive; Gal4-VP16 FLuc: 10µM*; ATXN2 expr inh: inconclusive

How did CCN(c1ccccc1)S(=O)(=O)c1nnc(NC(=O)COc2ccccc2F)s1 do in these assays?
TGFb inhibitor: 4.5%; HepG2 tox: -13.1%; ATXN viability: inactive; ATXN2 expr inh: 3.3%

Results for CCOc1ccc(NC(=O)c2ccco2)cc1 ?
TGFb inhibitor: 10.8%; RORg inh: -9.3%[0.365 µM]; HepG2 tox: -27.0%; ATXN viability: inactive; ATXN2 expr inh: -23.2%

How did Cc1ccc(Cn2c(C(CO)Nc3nc(-c4ccc(Cl)c([N+](=O)[O-])c4)cs3)nc3ccccc32)cc1 (configuration not stated) do in these assays?
TGFb inhibitor: 15.8µM*; HepG2 tox: -40.0%; ATXN viability: inconclusive; ATXN2 expr inh: -21.0%

What do the screens show for `O=C(c1ccc(F)cc1)N1CCC[C@H](c2nc(-c3ccc(F)cc3)no2)C1`?
ATXN2 expr inh: 15.8%

What do the screens show for `CCn1c(-c2cc(-c3ccc(C)cc3)nc3ccccc23)n[nH]c1=S`?
TGFb inhibitor: 1.4%; RORg inh: 1.12µM*; HepG2 tox: 0.4%; ATXN viability: inactive; Gal4-VP16 FLuc: -19.4%; ATXN2 expr inh: 10.7%

Results for CCCn1nnc(NC(=S)NC(=O)C(C)(C)C)n1 ?
TGFb inhibitor: -23.9%; RORg inh: 3.55µM*; HepG2 tox: 9.3%; ATXN viability: inactive; Gal4-VP16 FLuc: 8.91µM*; ATXN2 expr inh: 5.0%

How did O=C(O)c1ccc(-c2nc3ccccc3s2)o1 do in these assays?
TGFb inhibitor: -0.2%; RORg inh: 1.2%; HepG2 tox: 1.3%; ATXN viability: inactive; Gal4-VP16 FLuc: 1.2%; ATXN2 expr inh: 11.5%

What do the screens show for `CCNc1nc(-c2sc(NC(=O)C(C)(C)C)nc2C)c(-n2cc(-c3ccccc3)nn2)s1`?
ATXN2 expr inh: 14.1µM*

What do the screens show for `CCc1cc(C(=O)N2CCN(C(=O)c3ccccc3)CC2)sc1C`?
TGFb inhibitor: 0.0%; HepG2 tox: 5.01µM*; ATXN viability: inactive; ATXN2 expr inh: -18.0%

How did O=S(=O)(c1ccccc1)N1CCN(C2CCCCCCC2)CC1 do in these assays?
TGFb inhibitor: -2.5%; RORg inh: 12.6µM*; HepG2 tox: -12.2%; ATXN viability: inactive; Gal4-VP16 FLuc: -2.8%; ATXN2 expr inh: 4.7%

Results for CCOC(=O)C1CCCC(NS(=O)(=O)c2ccc(NC(C)=O)cc2)C1 (configuration not stated) ?
TGFb inhibitor: 11.2µM*; RORg inh: -0.1%; HepG2 tox: -13.2%; ATXN viability: inactive; Gal4-VP16 FLuc: -0.5%; ATXN2 expr inh: 3.7%

Results for Nc1nc(CN2CCN(c3ccccc3)CC2)nc(N2CCCc3ccccc32)n1 ?
TGFb inhibitor: -1.7%; RORg inh: -26.5%; HepG2 tox: -25.9%; ATXN viability: inactive; Gal4-VP16 FLuc: -12.3%; ATXN2 expr inh: 8.8%

How did CC(C)(C)/C(O)=C/c1nc2cc(Cl)ccc2oc1=O do in these assays?
TGFb inhibitor: inconclusive; RORg inh: -35.8%; HepG2 tox: -28.2%; ATXN viability: inactive; Gal4-VP16 FLuc: -0.2%; ATXN2 expr inh: -16.5%

What do the screens show for `COc1cc(NC(=O)Cn2c(=O)n(Cc3ccco3)c(=O)c3sc4ccccc4c32)cc(OC)c1`?
TGFb inhibitor: -1.2%; HepG2 tox: -1.5%; ATXN viability: inactive; ATXN2 expr inh: 13.9%

How did Cc1ccc2nc(N3C(=O)CNC3=S)sc2c1 do in these assays?
TGFb inhibitor: 11.2µM*; RORg inh: 1µM*; HepG2 tox: -135.8%; ATXN viability: inactive; Gal4-VP16 FLuc: 3.55µM*; ATXN2 expr inh: inconclusive

What do the screens show for `N/C(=N\OC(=O)c1ccc(Cl)cc1Cl)c1ccccc1`?
TGFb inhibitor: -10.1%; RORg inh: 5.01µM*; HepG2 tox: -25.9%; ATXN viability: inconclusive; Gal4-VP16 FLuc: inconclusive; ATXN2 expr inh: 27.6%

How did CC(Oc1ccc(Cl)cc1)C(=O)N/N=C/c1ccsc1 (configuration not stated) do in these assays?
TGFb inhibitor: 4.7%; RORg inh: 11.2µM*; HepG2 tox: 7.8%; ATXN viability: inactive; Gal4-VP16 FLuc: inconclusive; ATXN2 expr inh: -9.8%

How did CC(=O)c1cccc(NC(=O)Cn2c(-c3cncs3)nc3ccccc32)c1 do in these assays?
TGFb inhibitor: 8.3%; HepG2 tox: -19.6%; ATXN viability: inconclusive; ATXN2 expr inh: -22.2%

What do the screens show for `O=C(CN1C(=O)COc2ccc(S(=O)(=O)NC3CCCC3)cc21)NCc1ccccc1Cl`?
TGFb inhibitor: -2.2%; HepG2 tox: -0.7%; ATXN viability: inconclusive; ATXN2 expr inh: -1.9%

High-throughput results: PubChem BioAssay, National Center for Advancing Translational Sciences (NCATS)
